In PubChem BioAssay (NCI):
The panel holds about 83,000 compounds, 20% with a hit somewhere; the sample as a whole holds those more often.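 Percent growth is the endpoint: 0 to 100 indicates growth inhibition (40 means 60% inhibition), 0 means no net growth, and negative values indicate cell death.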 Unmarked numbers belong to inactive results. Active and inactive are the calls of the source. The calls were made as follows: active = growth percent below 10; inactive = the rest.

Tests used:
Assay in all cases: NCI-60 one-dose screen, 48 h (100 = growth as untreated, 0 = no growth, -100 = all killed)
Conditions in all cases: 10 µM unless noted
SK-MEL-2 melanoma = tested on: SK-MEL-2 melanoma
EKVX NSCLC = tested on: EKVX NSCLC
SN12C renal = tested on: SN12C renal
UO-31 renal = tested on: UO-31 renal
TK-10 renal = tested on: TK-10 renal
ACHN renal = tested on: ACHN renal
CAKI-1 renal = tested on: CAKI-1 renal
A498 renal = tested on: A498 renal
CCRF-CEM leukemia = tested on: CCRF-CEM leukemia
MOLT-4 leukemia = tested on: MOLT-4 leukemia

CCSc1ncnc2c1ncn2C1OC(CO)C(O)C1O (stereo not given)
growth (SK-MEL-2 melanoma): 63.4%
growth (EKVX NSCLC): 51.8%
growth (SN12C renal): 34.4%
growth (UO-31 renal): 24.5%
growth (TK-10 renal): 37.6%
growth (ACHN renal): 32.6%
growth (CAKI-1 renal): 32.2%
growth (A498 renal): 60.9%
growth (CCRF-CEM leukemia): 23.4%
growth (MOLT-4 leukemia): 21.4%

Cn1c2ccccc2c2c3c(c4c5cccnc5[nH]c4c21)C(=O)N(O)C3=O
growth (SK-MEL-2 melanoma): 97.5%
growth (EKVX NSCLC): 85.9%
growth (SN12C renal): 22.6%
growth (UO-31 renal): 31%
growth (TK-10 renal): 97.4%
growth (ACHN renal): 17.8%
growth (CAKI-1 renal): 24%
growth (A498 renal): 109%
growth (CCRF-CEM leukemia): 13.2%
growth (MOLT-4 leukemia): 0.301% (active)

COC(=O)[C@]12CC[C@@H](C)[C@H](C)[C@@H]1C1=CC[C@@H]3[C@@]4(C)C(c5ncon5)=C[C@@](C)(CO)C4=CC[C@@]3(C)[C@]1(C)CC2
growth (SK-MEL-2 melanoma): -51% (active)
growth (EKVX NSCLC): -76.5% (active)
growth (SN12C renal): -14.4% (active)
growth (UO-31 renal): -93.5% (active)
growth (TK-10 renal): 1.76% (active)
growth (ACHN renal): -89.4% (active)
growth (CAKI-1 renal): 20.6%
growth (A498 renal): -36.4% (active)
growth (CCRF-CEM leukemia): -52.5% (active)
growth (MOLT-4 leukemia): -42.8% (active)

COc1cccc2c1C(=O)c1c(O)c3c(c(O)c1C2=O)C[C@@](O)(C(=O)CO)C[C@@H]3OC1C[C@H](N)[C@H](O)[C@H](C)O1 (stereo not given in full)
growth (SK-MEL-2 melanoma): -75.3% (active)
growth (EKVX NSCLC): 1.39% (active)
growth (SN12C renal): 6.88% (active)
growth (UO-31 renal): -40.7% (active)
growth (TK-10 renal): 5.67% (active)
growth (ACHN renal): -11% (active)
growth (CAKI-1 renal): 1.49% (active)
growth (A498 renal): -75.1% (active)
growth (CCRF-CEM leukemia): -25.7% (active)
growth (MOLT-4 leukemia): -8.66% (active)

COc1cc(-c2c(C#N)c(-c3cccs3)nc3c2c(-c2ccccc2)nn3-c2ccccc2)ccc1O
growth (SK-MEL-2 melanoma): 81%
growth (EKVX NSCLC): 79.9%
growth (SN12C renal): 89.2%
growth (UO-31 renal): 89.1%
growth (TK-10 renal): 101%
growth (ACHN renal): 86.1%
growth (CAKI-1 renal): 66.6%
growth (A498 renal): 106%
growth (CCRF-CEM leukemia): 83.2%
growth (MOLT-4 leukemia): 59.9%

CN(C)c1ccc(-c2ccc(-c3ccc(C(=N)N)c(F)c3)s2)cc1
growth (SK-MEL-2 melanoma): -0.355% (active)
growth (EKVX NSCLC): -73.6% (active)
growth (SN12C renal): -76.5% (active)
growth (UO-31 renal): -92.6% (active)
growth (TK-10 renal): -85.5% (active)
growth (ACHN renal): -95.8% (active)
growth (CAKI-1 renal): -87.9% (active)
growth (A498 renal): 4.91% (active)
growth (CCRF-CEM leukemia): -37.4% (active)
growth (MOLT-4 leukemia): -19.3% (active)

COC(=O)[C@]12CC[C@@H](C)[C@H](C)[C@@H]1C1=CC[C@@H]3[C@@]4(C)CC(=O)[C@H](OC(=O)c5ccco5)[C@@]5(C)COC(=C45)C[C@@]3(C)[C@]1(C)CC2
growth (SK-MEL-2 melanoma): 8.78% (active)
growth (EKVX NSCLC): 35.6%
growth (SN12C renal): 36%
growth (UO-31 renal): 29.3%
growth (TK-10 renal): 38.5%
growth (ACHN renal): 25.9%
growth (CAKI-1 renal): 28.7%
growth (A498 renal): 13.1%
growth (CCRF-CEM leukemia): 25.1%
growth (MOLT-4 leukemia): 24.4%

NC1=NN(c2ccccc2)C(=O)/C1=C/c1ccc(Cl)cc1
growth (SK-MEL-2 melanoma): 96.2%
growth (EKVX NSCLC): 96%
growth (SN12C renal): 94.6%
growth (UO-31 renal): 78.3%
growth (TK-10 renal): 91.2%
growth (ACHN renal): 93.9%
growth (CAKI-1 renal): 97%
growth (A498 renal): 99.7%
growth (CCRF-CEM leukemia): 101%
growth (MOLT-4 leukemia): 102%

COc1ccc(/C=C/C(=O)c2ccc([N+](=O)[O-])cc2)cc1
growth (SK-MEL-2 melanoma): 98.9%
growth (EKVX NSCLC): 128%
growth (SN12C renal): 102%
growth (UO-31 renal): 89.9%
growth (TK-10 renal): 101%
growth (ACHN renal): 108%
growth (CAKI-1 renal): 123%
growth (A498 renal): 107%
growth (CCRF-CEM leukemia): 85.3%
growth (MOLT-4 leukemia): 86.3%

CCN1CCN(C(=O)[C@]23CCC(C)(C)C[C@@H]2C2=CC[C@@H]4[C@@]5(C)C/C(=C/c6cccnc6)C(=O)C(C)(C)[C@@H]5CC[C@@]4(C)[C@]2(C)CC3)CC1
growth (SK-MEL-2 melanoma): 41.9%
growth (EKVX NSCLC): 25.4%
growth (SN12C renal): 29.5%
growth (UO-31 renal): 33.3%
growth (TK-10 renal): 52.4%
growth (ACHN renal): 33.4%
growth (CAKI-1 renal): 31.5%
growth (A498 renal): 45.1%
growth (CCRF-CEM leukemia): 33.4%
growth (MOLT-4 leukemia): 4.16% (active)

C=C(C)[C@@H]1CC[C@]2(C)[C@H](CC=C3[C@@H]4CC(C)(C)CC[C@]4(C(=O)OC)CC[C@]32C)[C@@]1(C)CC/C(N)=N/O
growth (SK-MEL-2 melanoma): 46.6%
growth (EKVX NSCLC): 25.2%
growth (SN12C renal): 36.4%
growth (UO-31 renal): 40.3%
growth (TK-10 renal): 67.9%
growth (ACHN renal): 43.8%
growth (CAKI-1 renal): 37%
growth (A498 renal): 77.7%
growth (CCRF-CEM leukemia): 37.3%
growth (MOLT-4 leukemia): 6.47% (active)

Cn1c(=O)c2c(nc(Br)n2CC(=O)Nc2ccc(F)cc2)n(C)c1=O
growth (SK-MEL-2 melanoma): 99.1%
growth (EKVX NSCLC): 102%
growth (SN12C renal): 109%
growth (UO-31 renal): 80.9%
growth (TK-10 renal): 115%
growth (ACHN renal): 104%
growth (CAKI-1 renal): 95.9%
growth (A498 renal): 117%
growth (CCRF-CEM leukemia): 90.1%
growth (MOLT-4 leukemia): 91.9%

NNC(=O)c1nc2ccccc2[nH]1
growth (SK-MEL-2 melanoma): 99.4%
growth (EKVX NSCLC): 102%
growth (SN12C renal): 102%
growth (UO-31 renal): 101%
growth (TK-10 renal): 111%
growth (ACHN renal): 107%
growth (CAKI-1 renal): 94.9%
growth (A498 renal): 96.2%
growth (CCRF-CEM leukemia): 109%
growth (MOLT-4 leukemia): 79.8%

Fc1ccc2[nH]cc(-c3nc(-c4c[nH]c5ncccc45)cs3)c2c1
growth (SK-MEL-2 melanoma): 52.9%
growth (EKVX NSCLC): 37.2%
growth (SN12C renal): 49.3%
growth (UO-31 renal): 41.8%
growth (TK-10 renal): 52.2%
growth (ACHN renal): 11.3%
growth (CAKI-1 renal): 18.6%
growth (A498 renal): 33.5%
growth (CCRF-CEM leukemia): 18.7%
growth (MOLT-4 leukemia): 2.93% (active)

COc1cc2nc(Cl)nc(Nc3cccc(C(=O)/C=C/c4ccc(F)cc4)c3)c2cc1OC
growth (SK-MEL-2 melanoma): 93.9%
growth (EKVX NSCLC): 71.1%
growth (SN12C renal): 51.6%
growth (UO-31 renal): 53.9%
growth (TK-10 renal): 155%
growth (ACHN renal): 20%
growth (CAKI-1 renal): 56.5%
growth (A498 renal): 86.5%
growth (CCRF-CEM leukemia): 15.5%
growth (MOLT-4 leukemia): 35.7%

CC(=O)O[C@H]1CC[C@]2(C)[C@H]3CC=C4[C@@H]5[C@H](C)[C@@H](C)CC[C@]5(C(=O)NCCNCCNCCN)CC[C@@]4(C)[C@]3(C)CC[C@H]2C1(C)C
growth (SK-MEL-2 melanoma): 105%
growth (EKVX NSCLC): 72.6%
growth (SN12C renal): 78.3%
growth (UO-31 renal): 63.5%
growth (TK-10 renal): 101%
growth (ACHN renal): 91.5%
growth (CAKI-1 renal): 55.8%
growth (A498 renal): 95.4%
growth (CCRF-CEM leukemia): 62.1%
growth (MOLT-4 leukemia): 49.9%

C=C(C)[C@@H]1CC[C@]2(C(=O)N3CCN(CC)CC3)CC[C@]3(C)[C@H](CC[C@@H]4[C@@](C)(CCC(=O)N5CCN(CC)CC5)[C@H](C(=C)C)CC[C@]43C)[C@@H]12
growth (SK-MEL-2 melanoma): 90.2%
growth (EKVX NSCLC): 52.5%
growth (SN12C renal): 66.9%
growth (UO-31 renal): 28.2%
growth (TK-10 renal): 49.6%
growth (ACHN renal): -49.8% (active)
growth (CAKI-1 renal): -15.3% (active)
growth (A498 renal): 92.6%
growth (CCRF-CEM leukemia): 49.4%
growth (MOLT-4 leukemia): 34%

C=C1CC[C@@H](C(=O)OC)Cc2nc(C)ccc21
growth (SK-MEL-2 melanoma): 103%
growth (EKVX NSCLC): 99.8%
growth (SN12C renal): 96.4%
growth (UO-31 renal): 93.6%
growth (TK-10 renal): 101%
growth (ACHN renal): 103%
growth (CAKI-1 renal): 90.9%
growth (A498 renal): 106%
growth (CCRF-CEM leukemia): 102%
growth (MOLT-4 leukemia): 101%

N=c1ccc2nc3c(cc(N)c4ccccc43)oc-2c1
growth (SK-MEL-2 melanoma): -36.1% (active)
growth (EKVX NSCLC): -33.9% (active)
growth (SN12C renal): -95.2% (active)
growth (UO-31 renal): -78.7% (active)
growth (TK-10 renal): -29.7% (active)
growth (ACHN renal): -94.4% (active)
growth (CAKI-1 renal): -60% (active)
growth (A498 renal): -21.4% (active)
growth (CCRF-CEM leukemia): -24.9% (active)
growth (MOLT-4 leukemia): -44% (active)

C#CCn1c2c(c3ccccc31)C[C@]1(C)[C@H]3CC[C@@H]4[C@@H]5C(=CCC[C@H]5C(=C)C)CC[C@@]4(C)[C@]3(C)CC[C@H]1C2(C)C
growth (SK-MEL-2 melanoma): 104%
growth (EKVX NSCLC): 99.2%
growth (SN12C renal): 95.6%
growth (UO-31 renal): 77.1%
growth (TK-10 renal): 122%
growth (ACHN renal): 99.2%
growth (CAKI-1 renal): 80.1%
growth (A498 renal): 111%
growth (CCRF-CEM leukemia): 114%
growth (MOLT-4 leukemia): 99.9%

COc1cc(-c2cc3ncccc3c3nc(OCCN(C)C)c4cccnc4c23)cc(OC)c1OC
growth (SK-MEL-2 melanoma): 19.8%
growth (EKVX NSCLC): 32.8%
growth (SN12C renal): 2.68% (active)
growth (UO-31 renal): -70% (active)
growth (TK-10 renal): -82.7% (active)
growth (ACHN renal): -74.5% (active)
growth (CAKI-1 renal): -37.3% (active)
growth (A498 renal): -72.6% (active)
growth (CCRF-CEM leukemia): 14.5%
growth (MOLT-4 leukemia): 2.03% (active)
